Common to all, as to assay: qHTS profiling for inhibitors of Plasmodium falciparum proliferation (AID 504749); also: nearly all actives have a fitted effect of over 60% in size
Common to all, as to conditions: P. falciparum in erythrocytes, SYBR Green DNA, 72 h; series mostly up to 28.7 µM

One test deals with 7G8. In a few lines:
(§1)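 In a 72 h erythrocytic culture (37 C, humidified, 5% CO2) at 2.5% hematocrit and 0.3% starting parasitemia, compounds were tested; SYBR Green I in detergent lysis buffer stained parasite DNA overnight.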

The next test relates to AA1029. In a few lines:
as §1

Another test deals with AS120. The method, boiled down: as §1
For another test, the system named is ATS189. In a few lines: as §1
The next test concerns ATS95. In a few lines:
as §1

The next test deals with C2A. In a few lines:
as §1

In another test the test system is CP185. The method, boiled down:
as §1

Another test has as its system CP191. In a few lines:
as §1

The test system of the next test is CP192. In a few lines: as §1
The subject of the next test is CP194. In a few lines: as §1
Another test relates to CP201. The method, boiled down: as §1
A further test deals with CP203. In a few lines: as §1
The next test deals with CP211. The method, boiled down: as §1
The test system of the next test is CP215. In a few lines: as §1
For a further test, the system named is CP217. The method, boiled down:
as §1

A further test deals with CP237. The method, boiled down:
as §1

The subject of a further test is CP238. The method, boiled down:
as §1

Another test has as its system CP247. The method, boiled down: as §1
The subject of a further test is CP250. In a few lines: as §1
In the next test the test system is CP252. The method, boiled down:
as §1

The results in this text go back to PubChem BioAssay (NCATS).

SMILES strings stand for the structures. Results filed as inconclusive are left out. Calls of active or inactive are those of the source. Calls follow the shape of the dose curve; as a rule, active = well fitted inhibition curve with a large enough effect; inconclusive = small, poorly fitted or top-dose-only effect; inactive = flat fitted curve, though single readings scatter.
Potency is read from the fitted curve at half-maximal effect.

For `C[C@H](O)CN(C)C`, the Potency result in the test with 7G8, in the test with AA1029, in the test with AS120, in the test on ATS189, in the test with ATS95 and in the test on C2A was “inactive” in each case. The Potency result in the test on CP185, in the test with CP191, with CP192, with CP194, with CP201 and in the test on CP203 was “inactive” in each case. Further, the Potency result in the test on CP211, in the test on CP215, in the test on CP217, in the test with CP237, in the test with CP238 and with CP247 was “inactive” each time. Moreover, the Potency result in the test with CP250 and in the test with CP252 was “inactive” throughout.

Regarding `CC(/C=C/C=C(\C)C(=O)O[C@@H]1O[C@H](CO[C@@H]2O[C@H](CO)[C@@H](O)[C@H](O)[C@H]2O)[C@@H](O)[C@H](O)[C@H]1O)=C\C=C\C=C(C)\C=C\C=C(/C)C(=O)O[C@@H]1O[C@H](CO[C@@H]2O[C@H](CO)[C@@H](O)[C@H](O)[C@H]2O)[C@@H](O)[C@H](O)[C@H]1O`, the Potency result in the test on 7G8, in the test with AA1029, in the test on AS120, with ATS189, in the test on ATS95 and in the test with C2A was “inactive” each time. Moreover, the Potency result in the test on CP185, in the test with CP191, in the test with CP192, in the test with CP194, in the test with CP201 and in the test on CP203 was “inactive” each time. Further, the Potency result in the test on CP211, in the test with CP215, in the test with CP217, with CP237, with CP238 and in the test with CP247 was “inactive” throughout. In addition, the Potency entry in the test with CP250 and with CP252 was “inactive” throughout.

As to `CNC(=O)OCc1cccc(COC(=O)NC)n1`, the Potency entry in the test on 7G8, in the test with AA1029, with AS120, with ATS189, in the test on ATS95 and with C2A was “inactive” in each case. Further, the Potency result in the test on CP185, with CP191, with CP192, in the test on CP194, in the test with CP201 and in the test on CP203 was “inactive” throughout. Moreover, the Potency entry in the test with CP211, in the test on CP215, with CP217, with CP237, in the test with CP238 and in the test with CP247 was “inactive” in each case. For the same molecule, the Potency entry in the test with CP250 and with CP252 was “inactive” in each case.

Regarding `CC(C)(C)c1ccc2c(S(=O)(=O)O)c(C(C)(C)C)ccc2c1`, the Potency result in the test on 7G8, in the test with AA1029, with AS120, in the test on ATS189, with ATS95 and in the test on C2A was “inactive” throughout. The Potency result with CP185, in the test on CP191, with CP192, in the test on CP194, with CP201 and in the test with CP203 was “inactive” in each case. The Potency result in the test with CP211, in the test on CP215, in the test with CP217, in the test on CP237, in the test with CP238 and with CP247 was “inactive” each time. In addition, the Potency entry with CP250 and with CP252 was “inactive” each time.

On to `NCCN`, for which the Potency result with 7G8, in the test on AA1029, in the test on AS120, with ATS189, in the test on ATS95 and in the test with C2A was “inactive” in each case. The Potency result in the test with CP185, in the test with CP191, in the test on CP192, in the test with CP194, in the test with CP201 and with CP203 was “inactive” each time. Further, the Potency result with CP211, in the test on CP215, in the test on CP217, in the test with CP237, in the test on CP238 and with CP247 was “inactive” throughout. The Potency entry with CP250 and in the test with CP252 was “inactive” throughout.

In the case of `F[Si-2](F)(F)(F)(F)F`, the Potency result in the test with 7G8, in the test with AA1029, with AS120, in the test on ATS189, with ATS95 and in the test with C2A was “inactive” in each case. Moreover, the Potency entry in the test with CP185, in the test with CP191, in the test with CP192, in the test with CP194, in the test with CP201 and with CP203 was “inactive” throughout. Further, the Potency result with CP211, with CP215, with CP217, in the test with CP237, with CP238 and with CP247 was “inactive” throughout. The Potency result in the test with CP250 and in the test with CP252 was “inactive” in each case.

As for `O=C(CCCCCCCCCCCCC1CCCC1)Nc1ccc(S(=O)(=O)c2ccc(NC(=O)CCCCCCCCCCCCC3CCCC3)cc2)cc1`, the Potency entry in the test on 7G8, in the test on AA1029, with AS120, in the test with ATS189, in the test on ATS95 and with C2A was “inactive” throughout. For the same molecule, the Potency entry in the test on CP185, with CP191, with CP192, in the test on CP194, in the test with CP201 and in the test on CP203 was “inactive” throughout. The Potency result with CP211, with CP215, in the test with CP217, with CP237, with CP238 and in the test on CP247 was “inactive” throughout. The Potency result with CP250 and in the test with CP252 was “inactive” in each case.

On to `CC(=O)[C@H]1CC[C@H]2[C@@H]3C=CC4=CC(=O)CC[C@@]4(C)[C@H]3CC[C@]12C`, for which the Potency result in the test on 7G8, with AA1029, in the test on AS120, in the test on ATS189, in the test with ATS95 and in the test with C2A was “inactive” in each case. In addition, the Potency result in the test with CP185, with CP191, in the test on CP192, in the test on CP194, in the test with CP201 and in the test on CP203 was “inactive” each time. Further, the Potency entry in the test with CP211, in the test with CP215, in the test on CP217, in the test on CP237, with CP238 and with CP247 was “inactive” each time. In addition, the Potency result in the test on CP250 and with CP252 was “inactive” each time.

On to `Cc1c(Cl)cccc1Nc1ncccc1C(=O)O`, for which the Potency entry in the test with 7G8, with AA1029, with AS120, with ATS189, in the test with ATS95 and in the test on C2A was “inactive” in each case. For the same molecule, the Potency entry in the test on CP185, in the test with CP191, in the test with CP192, in the test on CP194, in the test with CP201 and in the test with CP203 was “inactive” throughout. Also, the Potency entry in the test with CP211, with CP215, in the test with CP217, in the test on CP237, in the test on CP238 and in the test with CP247 was “inactive” throughout. The Potency result in the test on CP250 and in the test with CP252 was “inactive” throughout.

Take `CN=C1C=CC(=C(c2ccc(N(C)C)cc2)c2ccc(N(C)C)cc2)C=C1`: the Potency with 7G8 is 282 nM (active); with AA1029 it was 708 nM (active); in the test with AS120, 1000 nM (active); in the test with ATS189 it was 447 nM (active); in the test on ATS95, 1120 nM (active); in the test with C2A, 447 nM (active). For the same molecule, the Potency in the test on CP185 was 447 nM (active); in the test with CP191 it was 282 nM (active); in the test on CP192 it was 849 nM (active); with CP194 it was 953 nM (active); in the test on CP201, 1200 nM (active); in the test on CP203, 1200 nM (active). The Potency in the test on CP211 is 757 nM (active); in the test on CP215, 953 nM (active); in the test on CP217, 316 nM (active); in the test with CP237, 398 nM (active); in the test with CP238, 562 nM (active); in the test with CP247, 708 nM (active). Also, the Potency is 562 nM (active) in the test on CP250 and 398 nM (active) in the test on CP252.

With `CN(C)C=Nc1c(I)cc(I)c(CCC(=O)O)c1I`, the Potency entry in the test with 7G8, in the test on AA1029, in the test with AS120, in the test on ATS189, in the test with ATS95 and with C2A was “inactive” each time. The Potency result in the test on CP185, with CP191, with CP192, with CP194, in the test on CP201 and in the test with CP203 was “inactive” in each case. Further, the Potency entry in the test with CP211, in the test on CP215, with CP217, in the test with CP237, in the test with CP238 and with CP247 was “inactive” in each case. Also, the Potency entry with CP250 and in the test on CP252 was “inactive” throughout.

Take `O=C(O)c1ccc(OCCn2ccnc2)cc1`: the Potency entry in the test on 7G8, in the test on AA1029, with AS120, in the test with ATS189, in the test on ATS95 and in the test with C2A was “inactive” in each case. The Potency result in the test with CP185, in the test on CP191, in the test with CP192, in the test on CP194, in the test on CP201 and in the test with CP203 was “inactive” throughout. The Potency result in the test on CP211, with CP215, with CP217, with CP237, with CP238 and in the test on CP247 was “inactive” each time. Besides, the Potency entry with CP250 and with CP252 was “inactive” in each case.

As to `CC(C)O`, the Potency entry with 7G8, in the test on AA1029, in the test with AS120, in the test on ATS189, in the test with ATS95 and in the test on C2A was “inactive” throughout. Further, the Potency entry with CP185, with CP191, in the test with CP192, with CP194, in the test with CP201 and in the test on CP203 was “inactive” throughout. Besides, the Potency entry in the test on CP211, in the test on CP215, with CP217, with CP237, in the test on CP238 and in the test with CP247 was “inactive” throughout. Moreover, the Potency entry in the test with CP250 and with CP252 was “inactive” each time.
